Source: PubChem BioAssay (several laboratories)
Sampled rows, rich in hits. Any-hit rate of the full collection: about 4.6%.
tim23-1 inh – growth inhibitors of tim23-1 mutant yeast, primary screen, luminescence, uHTS; AID 463212, 2010; S. cerevisiae tim23-1 growth, BacTiter-Glo luminescence, 24 h; inhibition, % at 20 µM; 1.3% of 330,000 active;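 active means growth inhibition of the mutant yeast at or above 50%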;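 further: temperature-sensitive mutant grown at 25 °C; plate controls were DMSO-treated mutant yeast for no effect and medium wells lacking yeast for full effect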
TIM10 inh – growth inhibitors of isogenic TIM10 control yeast, primary screen, counter-screen for tim10-1 yeast inhibitor project, luminescence, uHTS | 1.4% of 330,000 active | S. cerevisiae TIM10 strain growth, BacTiter-Glo luminescence, 24 h | AID 463195, 2010 | inhibition, % at 10 µM;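 active means inhibition of 40% or more at the single tested concentration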;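 further: wild-type TIM10 isogenic control strain grown at permissive 25 °C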
V-ATPase pHluor – regulators of yeast V-ATPase proton pumping, primary screen, pHLuorin cytosolic pH fluorescence. S. cerevisiae. response, % at 10 µM. 0.37% of 350,000 active. AID 504577, 2011; in the data active means response mostly above about 7.3%, no sharp cut-off; inactive means mostly below about 5.4%; further: actives read high
tim10-1 inh – growth inhibitors of tim10-1 mutant yeast, primary screen, luminescence, uHTS | S. cerevisiae tim10-1 ts strain growth, BacTiter-Glo, 24 h | inhibition, % at 20 µM | 2.2% of 330,000 active;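 active means inhibition of at least 40%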;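 further: mutant grown at 25 °C; 0% = DMSO wells with yeast and 100% = wells holding no yeast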
SKKanGAS inh – S. pyogenes SKKanGAS growth inhibitors in kanamycin, primary screen, streptokinase expression inhibitor project, SKKanGAS strain, BacTiter-Glo luminescence; 6 h; inhibition, % at 7.5 µM; 1.3% of 300,000 active; AID 1662, 2009;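 active means mean replicate score, as percent of positive control median, at least 50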;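 further: strain carries kanamycin resistance gene driven by streptokinase promoter and grows in 40 µg/ml kanamycin; loss of luminescence reflects streptokinase promoter inhibition or plain growth inhibition; 0% = median of DMSO wells and 100% = positive control at its reference dose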
PfHsp90 yeast 2 – growth inhibition of PfHsp90-expressing yeast, primary screen, antimalarial PfHsp90 inhibitor project, S. cerevisiae, BacTiter-Glo luminescence, single point, set 2; 0.32% of 310,000 active; BacTiter-Glo ATP, 48 h; yeast lacking PDR1 and PDR3 efflux regulators; inhibition, % at 9.4 µM;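 active means every replicate shows inhibition above about 80%, whatever the replicate mean, limit read from the data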;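 further: 0% = DMSO neutral controls and 100% = 20 µM radicicol positive controls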
* hit, by the source's call; nt = not tested or not shown; + = active, no number.

SMILES	tim23-1 inh	TIM10 inh	V-ATPase pHluor	tim10-1 inh	SKKanGAS inh	PfHsp90 yeast 2
CC(CN1CCN(C)CC1)OC(=O)c1cccc(F)c1 (stereo not drawn)	-8	-9	0	-10	-4	-1
O=C(O)c1ccc2c(=O)n(-c3ccc(F)cc3)c(=S)[nH]c2c1	11	-12	13*	3	-2	15
COC(=O)c1sc(-c2ccc(C(C)(C)C)cc2)cc1NC(=O)CSCC(=O)O	8	10	-3	15	57*	-32
Brc1ccc(Nc2ncnc3[nH]ncc23)cc1	38	30	-1	29	52*	nt
Clc1ccc(CNC2CCCC2)c(Cl)c1	-1	1	0	-1	-3	-4
COc1ccccc1OCC(=O)NNC(=S)NC(=O)c1ccco1	-3	9	1	17	60*	-15
COc1ccc(C(=O)NC(=S)NNC(=O)c2ccccc2O)cc1	11	-4	0	7	102*	11
CCCCc1ccc(NC(=S)NCc2ccccc2OC)cc1	30	26	3	27	59*	3
CC(/C=C/c1ccc(N(C)C)cc1)=N\N=C1\NC(=O)CC(C(=O)Nc2ccccc2)S1 (stereo not drawn)	24	15	-3	23	75*	-13
O=C(c1ccc(Cn2c(=S)[nH]c3ccc(N4CCOCC4)cc3c2=O)cc1)N1CCC(N2CCCCC2)CC1	3	4	-1	-1	2	-37
COc1cc2nc(=S)n3[nH]c(COc4ccccc4C)nc3c2cc1OC	10	16	6	11	64*	-10
COc1cc(OC)c(S(=O)(=O)Nc2ccc(C(=O)O)cc2)cc1S(=O)(=O)Nc1ccc(C(=O)O)cc1	3	12	-1	-15	0	-39
Cc1ccc(O)c(C(=O)C=Cc2ccccc2)c1	nt	nt	2	nt	nt	-8
COc1ccc(C(=O)NNC(=S)NC(=O)c2cc(-c3ccccc3)nc3ccccc23)cc1	35	38	3	36	107*	-12
COc1ccc(/C=N/Nc2nc(Nc3ccccc3)nc(N3CCCCC3)n2)cc1OC	24	26	0	33	72*	nt
CC(C)(C)c1ccc(Cn2ccc(-c3ccc4c(c3)OCO4)n2)cc1	22	31	0	38	53*	0
N#Cc1ccc(NC(=O)Cn2cnc(S(=O)(=O)N3CCCC3)c2)cc1	-2	3	-1	-16	1	12
O=[N+]([O-])c1ccc(/C=N/NC(=S)Nc2ccc(Cl)cc2Cl)s1	44	7	-5	16	77*	-28
Cc1ccc(NC(=O)c2cnc(N3CCN(c4ccccn4)CC3)c3ccccc23)c(Br)c1	nt	nt	1	nt	-4	-36
CN(C1CCCCC1)S(=O)(=O)c1ccc(S(=O)(=O)N(CC(=O)Nc2ccccc2)C2CC2)cc1	3	1	2	0	6	-19
CC1(C)C2CCC1(C)C(OCCNCCOC(=O)Nc1ccccc1)C2 (stereo not drawn)	35	3	14*	7	12	-28
COC(=O)C(Sc1ccc(Cl)cc1)C1SC(=S)N(Cc2ccccc2)C1=O (stereo not drawn)	nt	nt	1	nt	nt	nt
CC(C)C[C@H](NC(=O)c1nc[nH]c1C(=O)N[C@@H](CC(C)C)C(=O)OC(C)(C)C)C(=O)OC(C)(C)C	19	17	-7	10	87*	-5
CCOc1ccccc1N1CCN(CC(O)COC2CCCc3ccccc32)CC1 (stereo not drawn)	17	12	0	-15	11	-4
CCC(=O)NC(c1ccc(OC)c(OC)c1)c1cc(Cl)c2cccnc2c1O (stereo not drawn)	nt	nt	0	nt	56*	-35
SMILES	tim23-1 inh	TIM10 inh	V-ATPase pHluor	tim10-1 inh	SKKanGAS inh	PfHsp90 yeast 2
Cc1cccc(N2C(=O)C=CC2=O)c1	nt	nt	-3	nt	nt	117*
O=C(O)CN1C(=O)/C(=C\c2cc([N+](=O)[O-])ccc2OCc2ccccc2Cl)SC1=S	30	13	0	28	55*	-11
CCC1=CC(c2ccccc2)n2ncnc2N1 (stereo not drawn)	-19	-7	14*	-20	-3	1
CCCCCCC(=O)NNC(=O)c1c(O)c2ccccc2n(CC)c1=O	34	21	0	12	112*	-4
Cc1cc(C)c2nc(SCC(=O)NCCC3=CCCCC3)cc(C)c2c1	5	-9	0	26	0	-7
Cc1cc(C)c2c(N=NN3CCOCC3)[nH]nc2n1	5	3	-2	9	4	102*
COc1c(CC=C(C)C)cc(C2CC(=O)c3c(O)cc(O)cc3O2)cc1CC=C(C)C (stereo not drawn)	24	15	-2	19	101*	-16
Cc1ccc(-c2nc(COC(=O)C3=NN(c4ccccc4)C(=O)CC3)cs2)cc1	40	12	10	14	nt	-5
COc1cccc(-c2coc3c(C)c4oc(=O)c(CCC(=O)O)c(C)c4cc23)c1	12	14	-5	0	51*	-35
COc1ccc(C(=O)Nc2ccc(S(=O)(=O)N3CCCCC3C)cc2)c(OC)c1OC (stereo not drawn)	31	20	2	35	4	-19
O=C(CN1CCN(C(=O)C2COc3ccccc3O2)CC1)Nc1ccccc1 (stereo not drawn)	31	3	2	-4	-3	3
Cc1cccc2cc(C#N)c(NCCCNS(=O)(=O)c3ccc(Cl)cc3)nc12	23	1	1	-11	26	-28
Cc1nn(CCc2nn[nH]n2)c2nc(-c3ccc(C4CCCCC4)cc3)cc(C(F)(F)F)c12	9	6	2	30	104*	nt
O=C(NC(=S)NNC(=O)c1ccccc1O)c1ccco1	nt	nt	8	nt	65*	23
Cc1ccc(Nc2nc(N)c([N+](=O)[O-])c(NCc3ccco3)n2)cc1C	26	6	2	11	60*	-34
O=C(Cc1ccccc1F)Nc1cccc(S(=O)(=O)N2CCOCC2)c1	14	-1	-5	9	nt	23
CSc1ncccc1C(=O)NCCc1ccc(S(N)(=O)=O)cc1	3	8	-4	-17	2	-7
Cc1csc(NC(=O)c2cnc3ccccc3n2)n1	8	21	-5	17	-3	16
COc1ccc(C(=O)COC(=O)c2cc([N+](=O)[O-])ccc2N2CCOCC2)c(OC)c1	-44	-115	3	-28	-3	+
Cc1ncsc1C(=O)N1CCCC(CNS(=O)(=O)c2cccs2)C1 (stereo not drawn)	8	-12	-3	-18	9	-15
COc1ccc(/C=C/C(=O)NC(=S)NNC(=O)c2cc(OC)c(OC)c(OC)c2)cc1	3	-7	0	-6	101*	17
COC(=O)CSc1nnc(NC(=O)C2CC(=O)N(c3ccc(F)cc3)C2)s1 (stereo not drawn)	15	2	2	22	50*	-2
Nc1ncnn1Cc1ccccc1	nt	nt	2	nt	nt	nt
